# According to PubChem BioAssay (NCATS):
# Where “and” joins values, the source holds several entries; their conditions need not be identical. Identical values can stand only once. Results filed as inconclusive are left out. A call without a number means that no potency is given here. Calls of active or inactive are those of the source. Calls come from the whole dose curve; as a rule, active = well fitted inhibition curve with a large enough effect; inconclusive = small, poorly fitted or top-dose-only effect; inactive = flat fitted curve, though single readings scatter. Peptide text beside a SMILES is read from it.
# Test system: Zika virus NS2B-NS3 protease
# Assay: Primary screen GU AMC qHTS for Zika virus inhibitors (AID 1347154); note: nearly all actives have a fitted effect of over 70% in size
# Details: Zika NS2B-NS3 unlinked protease, AMC fluorogenic substrate; series mostly up to 54.1 µM
# Outline: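 Unlinked Zika NS2B hydrophilic domain–NS3 protease complex at 25 nM in 10 mM Tris-HCl pH 8.0, 0.01% Tween 20, with an AMC peptide substrate. Fluorescence change (340/450 nm) over 15 min at room temperature, normalized to controls, fitted to 4-parameter Hill.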
# Potency is the fitted concentration of half-maximal effect.
row,Structure (SMILES),Potency
1,CN1CCC(=C2c3ccccc3CCc3sccc32)CC1,inactive
2,O=C(NC(Cc1cc(=O)[nH]c2ccccc12)C(=O)O)c1ccc(Cl)cc1 (stereo not drawn),inactive
3,CC1Cc2ccccc2N1NC(=O)c1ccc(Cl)c(S(N)(=O)=O)c1 (stereo not drawn),inactive
4,O=C(NCCO[N+](=O)[O-])c1cccnc1,inactive
5,Cn1c(NCCN(CCO)CCCc2ccc([N+](=O)[O-])cc2)cc(=O)n(C)c1=O,inactive
6,Cc1cccc(CN2CCN(C(c3ccccc3)c3ccc(Cl)cc3)CC2)c1 (stereo not drawn),inactive
7,c1ccc2[nH]c(-c3cscn3)nc2c1,inactive
8,Cc1nc2n(c(=O)c1CCN1CCC(c3noc4cc(F)ccc34)CC1)CCCC2,inactive
9,CCCS(=O)c1ccc2nc(NC(=O)OC)[nH]c2c1 (stereo not drawn),inactive
10,COC(=O)[C@H](Cc1ccccc1)NC(=O)[C@@H](N)CC(=O)O (H-Asp-Phe-OMe),inactive
11,CC1=C(C)C(=O)C(C(CCCCCC(=O)O)c2ccccc2)=C(C)C1=O (stereo not drawn),inactive
12,Cc1cc(=O)c2c(O)c3c(O)cc(=O)c4c3c3c(cc(O)c1c23)C(C)(C)C=4O,inactive
13,O=C(O)c1cccc(-c2noc(-c3ccccc3F)n2)c1,inactive
14,CC(=O)Nc1ccc(O)cc1,inactive
15,COc1cc(Nc2c(C#N)cnc3cc(OCCCN4CCN(C)CC4)c(OC)cc23)c(Cl)cc1Cl,inactive
16,CC(C)c1ccc2oc3nc(N)c(C(=O)O)cc3c(=O)c2c1,15.8 µM (active)
17,C=CCc1cc(OC)c(O)c(C(=O)NCCO)c1,inactive

row,Structure (SMILES),Potency
1,NS(=O)(=O)c1cc(C(=O)O)c(NCc2ccco2)cc1Cl,inactive
2,O=C(CS(=O)Cc1ccco1)NCC=CCOc1cc(CN2CCCCC2)ccn1 (stereo not drawn),inactive
3,CC(C)c1nc(CN(C)C(=O)N[C@H](C(=O)N[C@@H](Cc2ccccc2)C[C@H](O)[C@H](Cc2ccccc2)NC(=O)OCc2cncs2)C(C)C)cs1,inactive
4,Oc1ccc(OCc2ccccc2)cc1,inactive
5,CCCCCCCCOc1ccccc1C(=O)Nc1ccc(C(=O)OCC[N+](C)(CC)CC)cc1,inactive
6,O=P(O)(O)C(O)(Cn1ccnc1)P(=O)(O)O,inactive
7,COc1cc2nc(N3CCN(C(=O)C4CCCO4)CC3)nc(N)c2cc1OC (stereo not drawn),31.6 µM (active) and 24.1 µM (active)
8,CN(c1nccc(=O)[nH]1)C1CCN(c2nc3ccccc3n2Cc2ccc(F)cc2)CC1,inactive
9,COC(=O)N[C@H](C(=O)N[C@@H](Cc1ccccc1)[C@@H](O)CN(Cc1ccc(-c2ccccn2)cc1)NC(=O)[C@@H](NC(=O)OC)C(C)(C)C)C(C)(C)C,inactive
10,COc1ccc(C2(C#N)CCC(C(=O)O)CC2)cc1OC1CCCC1 (stereo not drawn),inactive
11,Cc1cc2cc3c(C)cc(=O)oc3c(C)c2o1,inactive
12,C[C@H](Cn1cnc2c(N)ncnc21)OCP(=O)(O)O,inactive
13,CCC[C@@H]1C[C@@H](C(=O)N[C@@H]([C@H]2O[C@H](SC)[C@H](O)[C@@H](O)[C@H]2O)[C@@H](C)O)N(C)C1,inactive
14,O=C(O)c1cc(=O)c2c(OCC(O)COc3cccc4oc(C(=O)O)cc(=O)c34)cccc2o1,inactive
15,Cc1nccn1CC1CCc2c(c3ccccc3n2C)C1=O (stereo not drawn),inactive
16,COCCCOc1ccnc(CS(=O)c2nc3ccccc3[nH]2)c1C (stereo not drawn),inactive
